These results are taken from PubChem BioAssay (NCI).

The structures appear in SMILES notation. This is part of a sample that, as a whole, favours compounds with a hit. Of some 83,000 tested, about 20% had one in any assay.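 In brief: 96-well plates, 48 h treatment, single concentration, percent growth endpoint.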 Unmarked numbers belong to inactive results. Calls of active or inactive are those of the source. The calls were made as follows: active = growth percent below 10; inactive = the rest.

Some test systems named below: T-47D breast; BT-549 breast; MDA-MB-435 melanoma; SW-620 colon; MCF7 breast; HCT-116 colon; HCC-2998 colon; KM12 colon.
Holding throughout (assay): NCI-60 one-dose screen, 48 h (100 = growth as untreated, 0 = no growth, -100 = all killed)
Details in all cases: 10 µM unless noted

Take `Cc1nn(-c2ccccc2)c(Oc2c(Cl)cccc2Cl)c1/C=N/N=c1\sc2ccccc2n1C`: the growth is 47.2% in the assay with T-47D breast; 63.6% with BT-549 breast; 64.6% in the assay on MDA-MB-435 melanoma; 34.7% with SW-620 colon; 45.5% in the assay on MCF7 breast; 30.1% in the assay on HCT-116 colon. Besides, the values for the growth in the assay on HCC-2998 colon and with KM12 colon were 71.4% and 44.3%, respectively.
For the molecule `O=S(=O)(NCCCNc1nccc(-c2c(-c3cccc(O)c3)nc3occn23)n1)c1ccc(Cl)cc1`, the growth is 64.2% in the assay with T-47D breast; 102% in the assay with BT-549 breast; 33.8% in the assay with MDA-MB-435 melanoma; 109% in the assay on SW-620 colon; 82.6% with MCF7 breast; 61.9% in the assay with HCT-116 colon. Besides, the growth in the assay on HCC-2998 colon was 120%; in the assay with KM12 colon it was 86.2%.
Regarding `C[C@H]1[C@H](C)CC[C@]2(C(=O)Nc3ccc4ncccc4c3)CC[C@]3(C)C(=CC[C@@H]4[C@@]5(C)CCCNC(C)(C)[C@@H]5CC[C@]43C)[C@H]12`, the growth with T-47D breast was 78%; in the assay with BT-549 breast it was 92%; with MDA-MB-435 melanoma, -91.8% (active); with SW-620 colon, -83.9% (active); in the assay on MCF7 breast it was -83.4% (active); in the assay with HCT-116 colon it was -100% (active). Besides, the growth in the assay with HCC-2998 colon is -84.4% (active); with KM12 colon, -60.5% (active).
`COc1ccc(/C=C(\C#N)n2nc3cccc(F)c3n2)cc1`: the growth is 90.5% in the assay on T-47D breast; 109% with BT-549 breast; 77.4% in the assay on MDA-MB-435 melanoma; 103% in the assay with SW-620 colon; 89.5% with MCF7 breast; 101% in the assay with HCT-116 colon. The growth was 107% in the assay on HCC-2998 colon and 93.7% in the assay on KM12 colon.
With `C=CCN1C(=O)/C(=C/C(=O)OC)S/C1=N\NC(=O)c1cc2ccc1/C=C\c1ccc(cc1)/C=C\2`, the growth in the assay with T-47D breast was 62.8%; in the assay with BT-549 breast, 61.7%; in the assay on MDA-MB-435 melanoma it was 100%; in the assay with SW-620 colon it was 44.5%; in the assay on MCF7 breast, 51.5%; in the assay on HCT-116 colon, 54%. Moreover, the growth is 108% with HCC-2998 colon and 81.6% with KM12 colon.
As to `CCCCCOc1ccc(/C=N/Nc2cc(C)nc3ccc(Cl)cc23)cc1`, the growth in the assay with T-47D breast was 68.6%; with BT-549 breast, 103%; in the assay with MDA-MB-435 melanoma, -75.6% (active); in the assay on SW-620 colon it was -73.8% (active); in the assay with MCF7 breast it was -73.6% (active); with HCT-116 colon, -64.5% (active). The growth with HCC-2998 colon is -67.7% (active); in the assay on KM12 colon, -84.6% (active).
For `CCCOC(=O)N[C@H]1CCc2c(Cl)c(OC)c(OC)c(OC)c2-c2ccc(SC)c(=O)cc21`, the growth in the assay with T-47D breast was 45.9%; in the assay on BT-549 breast it was 1.4% (active); with MDA-MB-435 melanoma, -26.9% (active); in the assay with SW-620 colon, 20.2%; in the assay with MCF7 breast, 14.7%; in the assay with HCT-116 colon, 0.896% (active). Besides, the figures for the growth in the assay with HCC-2998 colon and in the assay on KM12 colon were 22.6% and -6.7% (active), respectively.
Turning to `COc1cc(NCCCCCNC(C)(C)C)c2ncccc2c1`, the growth with T-47D breast was 19.9%; in the assay with BT-549 breast it was 109%; in the assay with MDA-MB-435 melanoma, 94.6%; in the assay with SW-620 colon, 96.7%; in the assay on MCF7 breast it was -54.4% (active); in the assay on HCT-116 colon, 101%. The growth with HCC-2998 colon was 97.5%; with KM12 colon, 95.4%.
In the case of `COc1ccc(C/C(=C(\C)c2ccc(OCCN3CCCC3)cc2)c2ccc(OCCN3CCCC3)cc2)cc1`, the growth in the assay with T-47D breast is 77.6%; in the assay with BT-549 breast, 85%; in the assay on MDA-MB-435 melanoma, -77.2% (active); with SW-620 colon, -35.4% (active); with MCF7 breast it was -7% (active); with HCT-116 colon, 24.9%. Also, the growth was 68.9% with HCC-2998 colon and 47.9% in the assay with KM12 colon.
In the case of `Cn1ccnc1C(=O)/C=C/c1ccc(CC(=O)Nc2ccc(Cl)cc2)cc1`, the growth in the assay on T-47D breast is 2.07% (active); in the assay with BT-549 breast, 17.6%; in the assay with MDA-MB-435 melanoma, 17.6%; with SW-620 colon, 7.1% (active); in the assay on MCF7 breast it was 25.5%; in the assay on HCT-116 colon, 7.88% (active). Also, the figures for the growth with HCC-2998 colon and with KM12 colon were 30.3% and 9.56% (active), respectively.
Turning to `COc1cc2c(=O)n(CCN(C)C)c3c4cc5c(cc4ccc3c2cc1OC)OCO5`, the growth with T-47D breast was -20.5% (active); in the assay on BT-549 breast, 1.42% (active); in the assay on MDA-MB-435 melanoma, -65.4% (active); in the assay with SW-620 colon, -17.9% (active); with MCF7 breast, 7.27% (active); with HCT-116 colon it was -7.98% (active). In addition, the growth was -58.1% (active) with HCC-2998 colon and -25.2% (active) in the assay with KM12 colon.
For the molecule `CC(=O)CCC(=O)OCc1cc(=O)c(O)co1`, the growth was 111% with T-47D breast; 102% with BT-549 breast; 106% with MDA-MB-435 melanoma; 97% in the assay on SW-620 colon; 99% with MCF7 breast; 97.3% with HCT-116 colon. Besides, the growth was 87.3% with HCC-2998 colon and 93.5% in the assay on KM12 colon.
Consider `CCN(CC)c1ccc(/C=N/NC(=O)CSc2nc3ccccc3c(=O)n2Cc2ccc(S(N)(=O)=O)cc2)c(O)c1`, for which the growth with T-47D breast was 6.32% (active); in the assay with BT-549 breast, 33.6%; in the assay with MDA-MB-435 melanoma it was 13.8%; in the assay on SW-620 colon it was 21.4%; in the assay on MCF7 breast it was 13.3%; in the assay with HCT-116 colon, 21.5%. The growth in the assay with HCC-2998 colon is 20.3%; in the assay with KM12 colon, 15.2%.
Regarding `COc1cc(/C=C/c2cc(O)c(C(C)=O)c(O)c2)cc2c1O[C@]1(C)CC[C@@H](O)C(C)(C)[C@H]1C2`, the growth in the assay on T-47D breast was 49%; in the assay with BT-549 breast, 22.1%; in the assay with MDA-MB-435 melanoma, 73%; with SW-620 colon, 69.3%; with MCF7 breast, 45.3%; in the assay with HCT-116 colon, 45.2%. Besides, the growth is 75.1% in the assay on HCC-2998 colon and 53.9% with KM12 colon.
